# In PubChem BioAssay (Tox21):
# Inconclusive results are not listed. Values without a mark were called inactive. Calls of active or inactive are those of the source. Unless noted, the call rests on the fitted dose curve.
# Molecular target: Vitamin D3 receptor (Homo sapiens) (UniProt P11473)
# Experiment: qHTS assay to identify small molecule agonists of the vitamin D receptor (VDR) signaling pathway (AID 743222)
# Conditions: HEK293T VDR-UAS-bla, beta-lactamase FRET ratio, 16 h; series mostly up to 63.5 µM
# Summary of the method: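 Agonist activity measured in VDR-bla reporter cells. Exposure 16 h, 37C, 5% CO2; detection by B/G FRET substrate, 2 h RT.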
# On the % scale 0 is the no-effect control and ±100 the full control effect.
# Vitamin D3 receptor (Homo sapiens), sequence (P11473 whole entry, looked up): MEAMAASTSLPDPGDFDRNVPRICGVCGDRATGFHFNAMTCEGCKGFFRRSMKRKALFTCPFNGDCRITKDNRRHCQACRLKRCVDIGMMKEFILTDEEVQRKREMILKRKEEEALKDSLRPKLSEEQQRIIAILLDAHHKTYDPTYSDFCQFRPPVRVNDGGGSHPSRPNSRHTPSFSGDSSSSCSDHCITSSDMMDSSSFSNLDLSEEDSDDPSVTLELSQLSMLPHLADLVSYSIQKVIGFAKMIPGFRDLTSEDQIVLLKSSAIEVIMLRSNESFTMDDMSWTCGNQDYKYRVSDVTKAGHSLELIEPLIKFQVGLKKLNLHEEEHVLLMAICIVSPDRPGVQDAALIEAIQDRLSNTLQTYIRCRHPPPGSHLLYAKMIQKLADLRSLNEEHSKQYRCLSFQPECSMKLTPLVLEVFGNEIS
row,Structure (SMILES),outcome
1,C=C(C)C(=O)Nc1ccc(Cl)c(Cl)c1,inactive
2,CCCCC(CC)COC(=O)C(C#N)=C(c1ccccc1)c1ccccc1 (configuration not stated),inactive
3,OCCOCCOCCO,inactive
4,CN(C)CCCN,inactive
5,CCCCN(CCCC)CCCC,inactive
6,CCCCCC1=CCCC1=O,inactive
7,O=C(O)c1ccc2c(c1)C(=O)OC2=O,inactive
8,N[C@@H](Cc1cc(I)c(Oc2cc(I)c(O)c(I)c2)c(I)c1)C(=O)O,inactive
9,O=C(O)c1cc(O)c(O)c(O)c1,inactive
10,c1c[nH]cn1,inactive
11,c1ccc2scnc2c1,inactive
12,CC(=O)Nc1ccccc1,inactive
13,CCCCCCCCCC,inactive
14,O=C(O)[C@H](O)[C@@H](O)[C@H](O)[C@H](O)CO,inactive
15,CC(c1cc2ccccc2s1)N(O)C(N)=O (configuration not stated),inactive

# Molecular target: Vitamin D3 receptor (Homo sapiens) (UniProt P11473)
# Experiment: qHTS assay to identify small molecule antagonists of the vitamin D receptor (VDR) signaling pathway (AID 743223; active means well fitted inhibition curve with a large enough effect in the signal ratio in the repeat runs, not every such curve was filed as active; the % refers to the signal ratio)
# Conditions: VDR-UAS-bla HEK293T, beta-lactamase FRET ratio, 16 h; series mostly up to 61 µM
# Summary of the method: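 Agonist 1alpha,25-dihydroxyvitamin D3 (3 nM in well) was added with each compound to VDR-bla cells preincubated 4 h. Cells stood 16 h at 37C, then FRET substrate 2 h at room temperature; fluorescence intensity recorded.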
Structure (SMILES),outcome,"activity change, negative = inhibition"
C=C(C)C(=O)O[C@H]1C[C@@H]2CC[C@@]1(C)C2(C)C,inactive,–
O=S1(=O)CC=CC1,inactive,–
Oc1cccc2ccccc12,inactive,–
C=C(C)C(=O)OCCOCCOCCOC(=O)C(=C)C,inactive,–
O=C(O)CCCCCCCCCCC(=O)O,inactive,–
O=[N+]([O-])c1ccc(/C=C/c2ccc([N+](=O)[O-])cc2S(=O)(=O)O)c(S(=O)(=O)O)c1,inactive,–
O=C=NCCCCCCN=C=O,inactive,–
COc1ccc2cc([C@H](C)C(=O)O)ccc2c1,inactive,–
C[Si](O[Si](C)(C)C)O[Si](C)(C)C,inactive,–
C/C=C1/CC2C=CC1C2 (configuration not stated),inactive,–
c1ccc2c(c1)ccc1ccccc12,inactive,–
CCN(CC)CCCC(C)Nc1ccnc2cc(Cl)ccc12 (configuration not stated),–,1.54% [at 6.95 µM]
CCCCCC/C(C=O)=C\c1ccccc1,inactive,–
C=C(C)C(=O)Nc1ccc(Cl)c(Cl)c1,inactive,–
CCCCC(CC)COC(=O)C(C#N)=C(c1ccccc1)c1ccccc1 (configuration not stated),inactive,–
OCCOCCOCCO,inactive,–
CN(C)CCCN,inactive,–
CCCCN(CCCC)CCCC,inactive,–
CCCCCC1=CCCC1=O,inactive,–
O=C(O)c1ccc2c(c1)C(=O)OC2=O,inactive,–
N[C@@H](Cc1cc(I)c(Oc2cc(I)c(O)c(I)c2)c(I)c1)C(=O)O,inactive,–
O=C(O)c1cc(O)c(O)c(O)c1,inactive,–
c1c[nH]cn1,inactive,–
c1ccc2scnc2c1,inactive,–
CCCCCCCCCC,inactive,–
O=C(O)[C@H](O)[C@@H](O)[C@H](O)[C@H](O)CO,inactive,–
CC(c1cc2ccccc2s1)N(O)C(N)=O (configuration not stated),inactive,–
